A selection: hits, their analogues and other compounds. The true share with any hit is near 5.9%.
TGFb inhibitor – blocks TGF-b signaling; actives 1.2% (n = 410,000); AID 588855; HepG2 CAGA-GFP TGF-b/SMAD3 reporter, GFP fluorescence, 18 h; TGF-beta stimulated, 500 pg/mL final; Potency, µM (titrated, usually from 46.1 µM), for inactives: top-dose activity, negative = inhibition, most hits filed as inhibitors; also: % is scaled to controls: 0 for no effect and ±100 for the full control effect; nearly all actives have a fitted effect of over 65% in size
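Per well, imaged GFP fluorescence of HEPG2 CAGA-GFP cells gives the signal; cells get compound, then TGF-beta (500 pg/mL final), 18 h at 37 degrees C; %Activity versus -TGF-beta and +DMSO controls.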
HepG2 tox – kills HepG2 cells in TGF-b inhibitor counter-screen. Potency, µM (highest dose often 46.1 µM), for the others: at the top dose activity change, negative = cytotoxicity, hits mostly cytotoxic. HepG2 CAGA-GFP viability, ATP luminescence, 18 h. actives 0.76% (n = 410,000)
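HepG2 CAGA-GFP cells (1000/well, DMEM with 1% FBS) received compound, then TGF-beta at 500 pg/mL final, and were incubated 18 hours at 37 degrees C. Viability was read by CellTiter-Glo luminescence. Media-only wells were set as complete cell-killing and DMSO as no toxicity.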
ATXN2 expr inh – reduces ATXN2 reporter expression in HEK-293 cells | actives 0.72% (n = 360,000) | HEK-293 ATXN2-luciferase reporter, luminescence, 24 h | Potency, µM (top dose mostly 57 µM), for the others: at the top dose activity change, negative = inhibition, most hits filed as inhibitors; also: % is scaled to controls: 0 for no effect and ±100 for the full control effect; nearly all actives have a fitted effect of over 55% in size
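ATXN2-luciferase reporter cells (luciferase flanked by upstream and downstream ATXN2 gene portions) were treated 24 h at 37 °C with compounds at up to 57 uM. SteadyGlo luminescence gave expression; GF-AFC fluorescence gave viability.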
KB-V1 MDR tox – KB-V1 MDR subline cytotoxicity; KB-V1 MDR cells viability, CellTiter-Glo, 72 h; Potency, µM (series often up to 46.1 µM), actives largely listed as cytotoxic; actives 3.4% (n = 400,000); AID 1347076; also: % is scaled to controls: 0 for no effect and ±100 for the full control effect; nearly all actives have a fitted effect of over 60% in size
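Readout: CellTiter-Glo luminescence, 10 min after addition. Cells: KB-V1 MDR subline, 72 h at 37 degrees C with compound. Analysis: corrected, normalized data fitted to concentration-effect curves.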
ATXN viability – cell viability loss in ATXN counter-screen; S2 cells (HEK-293 line with an ATXN2-luciferase reporter) viability, CellTiter-Fluor protease fluorescence, 24 h; Potency, µM (top dose mostly 56.7 µM), hits mostly cytotoxic; actives 0.49% (n = 400,000); AID 651635; also: nearly all actives have a fitted effect of over 40% in size
KB-3-1 cytotox – kills parental KB-3-1 adenocarcinoma cells; actives 1.4% (n = 400,000); KB-3-1 viability, CellTiter-Glo ATP luminescence, 72 h; Potency, µM (titrated, usually from 46.1 µM), actives largely listed as cytotoxic; also: % is scaled to controls: 0 for no effect and ±100 for the full control effect; nearly all actives have a fitted effect of over 60% in size
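Cytotoxicity in the drug-sensitive parental line KB-3-1 was scored as loss of CellTiter-Glo luminescence following 72 h incubation with compound. Values come from curve fitting of normalized concentration-response data.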
Numbers without * were called inactive; i = inactive; ? = inconclusive; . = not tested or not shown. Calls follow the shape of the dose curve; as a rule, active = well fitted curve in the direction sought with a large enough effect; inconclusive = small, poorly fitted or top-dose-only effect, or another doubt; inactive = no such curve, though single readings can be large; an effect the other way counts as inactive or inconclusive. Potency is read from the fitted curve at half-maximal effect.

SMILES	TGFb inhibitor	HepG2 tox	ATXN2 expr inh	KB-V1 MDR tox	ATXN viability	KB-3-1 cytotox
CCOC(=O)c1ccc(O)c(O)c1	.	.	6%	.	i	.
Cc1cc(F)ccc1S(=O)(=O)NCC(c1ccco1)S(=O)(=O)c1cccs1 (stereo not drawn)	?	-4%	.	.	.	.
CC1Cc2cc(S(=O)(=O)CCC(=O)Nc3ccc(OC(F)(F)F)cc3)ccc2N1C(=O)C1CC1 (stereo not drawn)	?	-35%	.	.	.	.
O=C1Nc2ccc(Br)cc2/C1=C/C(=O)c1ccc2c(c1)OCO2	?	-110%	.	?	20µM*	?
COc1ccc(C2c3c(n(C)c4ccccc34)C(=O)N2CC(=O)Nc2c(C)cc(C)cc2C)cc1 (stereo not drawn)	?	-20%	.	i	.	i
COc1ccc(C2Nc3ccccc3C(=O)N2c2ccc(F)cc2)cc1COc1ccc(NC(C)=O)cc1 (stereo not drawn)	18%	2%	.	i	.	i
CCOC(=O)C1=C(N)n2c(s/c(=C\c3cccs3)c2=O)=C(C(=O)OCC)C1c1cccs1 (stereo not drawn)	?	-2%	0%	13µM*	i	10µM*
O=C(C1CCCN(c2ncnc3c2nc2n3CCCCC2)C1)N1CCN(c2ccc(F)cc2)CC1 (stereo not drawn)	?	-19%	-24%	?	?	?
CCCCCCNc1ncnc2c1sc1nc(N3CCOCC3)c3c(c12)CCCC3	8%	-4%	17%	i	i	i
C[C@@H]1[C@H](c2ccccc2)OCCS(=O)(=O)N1Cc1ccccc1F	-35%	-20%	.	?	.	?
CCC1Oc2ccc(C)cc2N(CC(=O)N(Cc2cccnc2)Cc2ccc(C)o2)C1=O (stereo not drawn)	-13%	-31%	-16%	?	i	i
COC(=O)c1ccccc1NC(=O)c1nn(C)c2c1COc1ccccc1-2	-6%	-38%	.	.	.	.
COc1cccc2c1C(=N)c1c(O)c3c(c(O)c1C2=O)CC(O)(C(C)=O)CC3OC1CC(N)C(O)C(C)O1 (stereo not drawn)	7.1µM*	-57%	1.2µM*	?	?	?
C=CCC[C@H](Cc1ccc(F)cc1)C(=O)OC[C@@H](NC(=O)[C@@H](CC=C)CC(=O)N(CCO)Cc1ccccc1)C(C)(C)C	?	-6%	?	?	20µM*	?
O=C(CCCCn1c(=O)[nH]c2ccccc2c1=O)NCCC1=CCCCC1	-6%	-13%	1%	16µM*	?	i
CC(=O)c1ccc(NS(=O)(=O)c2ccc(C(C)(C)C)cc2)cc1	?	-2%	-4%	?	i	i
CCCCc1c(O)c2ccccc2[nH]c1=O	2%	-3%	8%	i	i	i
Cc1ccc(-n2nnnc2SCC(=O)c2cc(C)n(CC3CCCO3)c2C)cc1 (stereo not drawn)	3%	0%	11%	?	i	i
Cc1cc(CCNC=O)c(C)c2c1sc1ccccc12	15%	8%	42%	16µM*	i	16µM*
O=C(CSc1nnc(-c2cccnc2)n1Cc1ccco1)c1ccc(Br)cc1	0%	-5%	.	i	.	i
Cn1c(N2CCOCC2)c(/C=N/OC(=O)c2ccc(F)cc2)c2ccccc21	-9%	-14%	?	?	?	4.1µM*
C=CCOc1ccc(Br)cc1/C=C1/SC(=Nc2ccc(C(=O)O)cc2)NC1=O	3%	-3%	13%	i	i	?
COC(=O)c1c(NC(=O)c2ccn(C)n2)sc2c1CCC2	-7%	-5%	3%	i	i	i
O=C(C[C@@H]1C[C@H]2c3cc(NC(=O)c4cccnc4)ccc3O[C@H]2[C@H](CO)O1)NCc1ccc(Oc2ccccc2)cc1	?	-3%	?	i	?	18µM*
Nc1nn2cc(-c3ccccc3)nc2c2ccccc12	?	-42%	131%	16µM*	i	i
SMILES	TGFb inhibitor	HepG2 tox	ATXN2 expr inh	KB-V1 MDR tox	ATXN viability	KB-3-1 cytotox
Cc1cc(C(=O)CSc2nc3ccccc3[nH]2)c(C)n1CC1CCCO1 (stereo not drawn)	?	-2%	?	2.3µM*	18µM*	3.7µM*
Cc1ccc(-c2nn(-c3ccc(F)cc3F)c3c2cnc2ccc(F)cc23)cc1	16%	-1%	9%	i	i	i
Cc1ccc(CNC(=O)c2ccc(Cn3c(SCc4ccccc4F)nc4cccnc43)cc2)cc1	-18%	-26%	.	.	.	.
O=C1C=CC(=O)c2c(O)c(CO)c(CO)c(O)c21	11µM*	10µM*	?	i	?	i
O=C(c1cn(C2CCCN(Cc3cccc(Oc4ccccc4)c3)C2)nn1)N1CCCC1 (stereo not drawn)	.	.	.	.	i	.
COc1cccc(C2(CC(=O)N3CCCOc4c(cccc4OC)C3)CC(=O)N(C)C2=O)c1 (stereo not drawn)	.	.	.	.	i	.
CC(C)C(=O)NC(=S)Nc1ccc(S(=O)(=O)Nc2ccccc2)cc1	?	-7%	-1%	23µM*	i	i
CCc1ccc(C(=O)CC2(O)C(=O)N(CCc3ccccc3)c3ccc(Cl)cc32)cc1 (stereo not drawn)	13µM*	20µM*	?	i	?	i
Cc1ccc(NCc2cc3cc4c(cc3n(CC(=O)Nc3ccc(C)cc3)c2=O)OCCO4)cc1	-9%	-12%	.	.	.	.
CCCOC(=O)N1CCN(/[N+]([O-])=N/Oc2ccc([N+](=O)[O-])cc2[N+](=O)[O-])CC1	7.1µM*	-97%	.	.	.	.
Cc1cc(C)cc(OCc2cc(=O)n3cc(C)sc3n2)c1	9%	4%	7%	i	i	i
COc1ccc(Cc2ccc(NC(N)=O)cc2)cc1-c1cccc(Cl)c1	.	.	4%	.	.	.
O=C(C1CCN(c2ncnc3c2nc2n3CCCCC2)CC1)N1CCN(c2cccc(Cl)c2)CC1	?	-30%	.	i	18µM*	?
CC/C(=C\c1ccccc1)c1cccc2oc3ccccc3c12	?	-35%	.	i	.	i
CCOc1ccc(N=C2NC(=O)S/C2=C\c2ccc(N(C)C)cc2)cc1	42%	-15%	12%	21µM*	i	i
Cc1c(C(=O)NCc2ccc(OC(C)C)cc2)sc2ncnc(N(C)C3CCCCC3)c12	11%	9%	-34%	i	?	i
Cc1ccc(NS(=O)(=O)c2cc(NC(=O)c3cc4c(s3)CCCC4)ccc2C)c(C)c1	5%	5%	-7%	3.7µM*	?	i
COCCn1c(CNC(=O)c2ccccc2C)nc2cccnc21	-17%	-9%	.	.	.	.
COc1cccc(-c2nc(CS(=O)(=O)CC(=O)NCCc3ccc(Cl)cc3)c(C)o2)c1	11µM*	-41%	.	i	.	i

High-throughput results as filed in PubChem.
